Data: PubChem BioAssay (NCI)
This is part of a sample that, as a whole, favours compounds with a hit. Of some 83,000 tested, about 20% had one in any assay.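 Treatment: one concentration, 48 hours, 96-well format. Scoring: percent growth, with anything below 10 considered active.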 Values without a mark were called inactive.

Each compound was assayed on MDA-MB-468 breast (assay: NCI-60 one-dose screen, 48 h (100 = growth as untreated, 0 = no growth, -100 = all killed)). Settings: 10 µM unless noted.

SMILES	growth [%]
COC1=CC=CC2(OC)C3(O)CCCc4cccc(c43)N3C(=O)COC132 (centres undefined)	115
Oc1ccccc1/C=N/Nc1nc2ccccc2s1	21.5
Cn1c(SCC(=O)c2cccs2)nc2ccccc2c1=O	68.7
CCOC(=O)C1=C(c2ccccc2)N=C2SC=C(c3ccc(Cl)cc3)N2C1c1ccc(Cl)cc1 (centres undefined)	41.3
